Screening results (PubChem)
Pf Dd2 inh: P. falciparum Dd2 growth inhibitors, primary screen, SYBR Green fluorescence, single dose replicates; 72 h; hits give low values; activity change, % at 10 µM; 94,000 compounds, 2.3% hits; in the data active = activity change below about -80%; inconclusive = no clear call, values can overlap the other calls
T cruzi growth-1: T. cruzi intracellular proliferation inhibitors, primary screen, cell-based, beta-gal Tulahuen parasites, NIH3T3 host, luminescence; inhibition, % at 8.34 µM; 77,000 compounds, 5.9% hits; T. cruzi beta-gal in NIH3T3, GalScreen luminescence, 90 h;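 active = mean inhibition above about 93%, with at least 55% of replicates each passing it, limit read from the data, passing the limit was not always enough; inconclusive = only one of those two conditions holds; inactive = neither condition holds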
C diff HTS: C. difficile growth inhibitors, primary screen, HTS; 86,000 compounds, 0.25% hits; Clostridium difficile clinical isolate growth, OD600, 24 h; hits give low values; growth activity, negative = inhibition, % at 16 µg/mL (by protocol);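 active = mean growth activity at or below -80% and every replicate also at or below -80%; inconclusive = mean at or below -80% but some replicate above -80%; inactive = mean growth activity above -80%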;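 note: 0% = DMSO wells and -100% = levofloxacin 16 µg/mL wells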
T cruzi growth-2: T. cruzi intracellular proliferation inhibitors, confirmation, cell-based, NIH3T3 host, beta-gal parasite, luminescence, cherry-pick; inhibition, % at 8.35 µM; 5,600 compounds, 72% hits; AID 651739, 2012; T. cruzi beta-gal in NIH3T3, GalScreen luminescence, 90 h; shares compounds with T cruzi growth-1;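 active = mean replicate inhibition above about 95% and at least 55% of replicates individually reaching it, limit read from the data; inconclusive = only one of the two criteria is met; inactive = neither criterion is met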
T cruzi growth-3: inhibitors of intracellular T. cruzi replication, confirmation, NIH3T3 host cells, beta-gal parasites, cherry-pick, set 2 | shares compounds with T cruzi growth-1 | T. cruzi beta-gal in NIH3T3, GalScreen luminescence, 90 h | inhibition, % at 2.09 µM | 5,600 compounds, 21% hits | AID 651740, 2012;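 active = mean inhibition above about 95%, with at least 55% of replicates also reaching it, limit read from the data; inconclusive = meets just one of the two conditions; inactive = meets neither condition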;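 note: plate controls were neutral control median for no effect and positive control median for full effect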
3T3 cytotox: cytotoxicity in mouse NIH/3T3 fibroblasts, confirmation, cytotoxicity control for T. cruzi proliferation inhibitor project, cell-based, cherry-pick, single point. NIH/3T3 viability, CellTiter-Glo ATP luminescence, 90 h. 5,600 compounds, 14% hits. cytotoxicity (signal decrease), % at 8.35 µM. shares compounds with T cruzi growth-1;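 active = mean signal decrease across replicates above about 35% based on untreated-well scatter, with enough replicates individually passing, limit read from the data; inconclusive = no rule stated though some were filed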;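 note: 0% = median of neutral control wells and 100% = median of positive control wells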
3T3 cytotox 2: NIH/3T3 fibroblast cytotoxicity, confirmation, cytotoxicity control, cell-based, cherry-pick, single point, set 2 | shares compounds with T cruzi growth-1 | 5,600 compounds, 56% hits | NIH/3T3 viability, CellTiter-Glo ATP luminescence, 90 h | inhibition, % at 24.9 µM;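 active = mean loss of cell viability signal at or above a set limit, and enough replicates individually reaching it; inconclusive = meets only the mean limit or only the replicate share; inactive = meets neither condition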;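 note: 0% = median of neutral control wells and 100% = median of positive control wells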
Numbers without * were called inactive; ? = inconclusive; nt = no result shown. A selection: hits, their analogues and other compounds. The true share with any hit is near 6.7%.

SMILES	Pf Dd2 inh	T cruzi growth-1	C diff HTS	T cruzi growth-2	T cruzi growth-3	3T3 cytotox	3T3 cytotox 2
COc1ccc2c3c([nH]c2c1)[C@@H](CO)N(C(=O)Nc1ccccc1F)CC31CCN(C(C)=O)CC1	-12	nt	3	nt	nt	nt	nt
CNC(=O)C[C@H]1CC[C@H]2[C@@H](COc3ccc(NC(=O)c4ccccc4OC)cc3C(=O)N2C)O1	-3	4	8	nt	nt	nt	nt
O=C(C[C@H]1CC[C@H]2[C@@H](COC[C@@H](O)CN2S(=O)(=O)c2ccc(Oc3ccccc3)cc2)O1)NCCN1CCCCC1	-7	87	nt	nt	nt	nt	nt
CN(C)C(=O)c1ccc(-c2ccc3c(c2)[C@H]2[C@H](CCN2C(=O)C2CCOCC2)[C@@H](CO)N3C)cc1	4	101*	1	98*	70	-7	-3
O=S(=O)(c1ccccc1F)N1CCCCN2[C@H](C1)[C@@H](c1ccc(-c3ccccc3)cc1)[C@@H]2CO	-60	69	5	nt	nt	nt	nt
C[C@H]1CN([C@@H](C)CO)C(=O)c2cc(C#Cc3ccccn3)cnc2O[C@H]1CN(C)Cc1ccccc1	-7	55	-4	nt	nt	nt	nt
C[C@@H]1CN([C@@H](C)CO)C(=O)c2cc(NC(=O)C3CCCCC3)ccc2O[C@@H](C)CCCCO[C@H]1CN(C)Cc1ccc(Cl)c(Cl)c1	-80	88	12	nt	nt	nt	nt
C[C@@H]1CN([C@@H](C)CO)C(=O)c2cccc(NC(=O)Nc3ccc4c(c3)OCO4)c2O[C@@H]1CN(C)Cc1ccc(C(=O)O)cc1	10	-10	-4	nt	nt	nt	nt
C[C@@H]1CCCCO[C@H](CN(C)Cc2ccc(Cl)c(Cl)c2)[C@H](C)CN([C@@H](C)CO)C(=O)c2cc(NC(=O)NC3CCCCC3)ccc2O1	-58	92	-8	nt	nt	nt	nt
C[C@H]1CN([C@@H](C)CO)S(=O)(=O)c2ccc(C#Cc3ccc(F)cc3)cc2O[C@@H]1CN(C)S(=O)(=O)c1cn(C)cn1	-63	122*	0	103*	101*	46*	49*
CCCNC(=O)N1C[C@H](C)[C@@H](OC)CN(C)C(=O)c2ccc(NC(=O)CCC)cc2OC[C@@H]1C	12	nt	1	nt	nt	nt	nt
Cc1noc(C)c1NC(=O)N(C)C[C@@H]1Oc2ccc(NS(=O)(=O)c3cn(C)cn3)cc2CC(=O)N([C@@H](C)CO)C[C@H]1C	40	6	-5	nt	nt	nt	nt
COc1ccc2c3c([nH]c2c1)[C@@H](CO)N(C(=O)c1cccc(F)c1)CC31CN(C(=O)c2cccc(F)c2)C1	-25	nt	6	nt	nt	nt	nt
C[C@H](CO)N1C[C@H](C)[C@@H](CN(C)C(=O)C2CCCCC2)Oc2cc(-c3ccc(C(=O)N(C)C)cc3)ccc2S1(=O)=O	-24	62	3	nt	nt	nt	nt
OC[C@H]1[C@@H](c2ccc(-c3ccc(F)cc3)cc2)[C@@H]2CN(CCC(F)(F)F)CCCCN12	-79	94	25	nt	nt	nt	nt
C[C@@H]1CN([C@H](C)CO)C(=O)Cc2cc(NC(=O)Nc3cccc4ccccc34)ccc2O[C@@H]1CN(C)Cc1ccc2c(c1)OCO2	11	103*	0	107*	93	?	72*
Cc1noc(C)c1NC(=O)N(C)C[C@@H]1OCCCC[C@H](C)Oc2ccc(N(C)C)cc2C(=O)N([C@@H](C)CO)C[C@@H]1C	nt	13	3	nt	nt	nt	nt
COCC#Cc1ccc([C@H]2[C@@H](CO)N3CCCCN(S(=O)(=O)c4cccc(OC)c4)C[C@@H]23)cc1	-10	16	1	nt	nt	nt	nt
CCC(=O)N1CCCCN2[C@@H](CO)[C@H](c3ccc(-c4cccnc4)cc3)[C@@H]2C1	36	100*	-8	96*	68	13	29*
